Screening results (PubChem)
This is a sample that favours compounds with a hit; in the whole collection about 6.5% have one here.
Vaccinia mCherry = qHTS for Stage-Specific Inhibitors of Vaccinia Orthopoxvirus: mCherry Reporter Primary qHTS. Vaccinia virus mCherry reporter infection, fluorescence. Potency, µM (titrated, usually from 36.5 µM), hits mostly inhibitors. actives 0.63% (n = 310,000); calls by dose curve; tested in A549 cells; also: nearly all actives have a fitted effect of over 35% in size
FMDV antiviral = High Throughput Screening for Foot and Mouth Disease Virus Antivirals; FMDV antiviral cell-based qHTS; Potency, µM (series often up to 57.9 µM), actives largely listed as inhibitors; actives 1.2% (n = 410,000); AID 1159524, 2015; calls by dose curve; tested in HEK293T cells; also: read-out not given here; nearly all actives have a fitted effect of over 45% in size
LASV entry inh = qHTS for Inhibitors of binding or entry into cells for Lassa Virus | Lassa virus pseudotype entry inhibition, cell reporter | Potency, µM (series often up to 37.9 µM), most hits filed as inhibitors | actives 1.2% (n = 300,000); calls by dose curve; tested in HEK293 cells; also: nearly all actives have a fitted effect of over 50% in size
VACV Venus inh = qHTS for Stage-Specific Inhibitors of Vaccinia Orthopoxvirus: Venus Reporter Primary qHTS. Vaccinia virus Venus reporter expression, fluorescence. Potency, µM (titrated, usually from 36.5 µM), hits mostly inhibitors. actives 0.46% (n = 330,000); calls by dose curve; tested in A549 cells; also: nearly all actives have a fitted effect of over 30% in size
Marburg entry inh = qHTS for inhibitors of binding or entry into cells for Marburg Virus | Potency, µM (top dose mostly 37.8 µM), most hits filed as inhibitors | actives 1.8% (n = 300,000) | Marburg virus pseudotyped entry inhibition, cell reporter | AID 540276, 2011; calls by dose curve; tested in HEK293 cells
HCMV antiviral = qHTS Assay for inhibitors of the human cytomegalovirus (HCMV). HFF cells, HCMV-luciferase reporter, 72 h; hits give low values. activity change, negative = inhibition, % at 57.5 µM. actives 4.5% (n = 410,000). AID 1259415, 2018; in the data active = activity change below about -60%; inconclusive = no clear call, values can overlap the other calls; inactive = above about -39%
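Two compound doses tested in HFFs infected with HCMV-luciferase, MOI 1 PFU/cell, 72 h at 37C. Lysate luminescence read with OneGlo; data normalized against buffer-only and 10uM Salinomycin inhibitor controls.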
A number is an active result; 0 = inactive; ? = inconclusive; - = no result shown; ! = repeats disagree.

SMILES | Vaccinia mCherry | FMDV antiviral | LASV entry inh | VACV Venus inh | Marburg entry inh | HCMV antiviral
Cc1ccc(Cl)cc1N1CCN(C(=O)c2ccc3c(Cl)c4c(nc3c2)CCCC4)CC1 | ? | 0 | ? | 0 | 0 | 0
COC(=O)C1CCN(Cc2ccc3c(c2)CN(C(=O)c2ccnn2C)CCO3)CC1 | 0 | 0 | - | 0 | - | -
Cc1ccccc1C(=O)N=c1ccn(-c2nc3ccccc3nc2NS(=O)(=O)c2ccc(F)cc2)cc1 | - | 0 | - | - | - | -61
NC(=O)[C@@H]1CCCN1C(=O)c1cc(NC(=O)c2ccccc2)cc2ncn(C3CCCC3)c12 | 0 | 0 | - | 0 | - | -
CC1CCc2nc(-c3cc4ccc(O)cc4oc3=O)sc2C1 (configuration not stated) | 0 | - | - | 0 | - | -
CCOc1ccccc1CNC(=O)c1cc2occc2n1C | ? | 0 | - | 0 | - | 0
COC(=O)c1cc(NC(=O)Cn2ncc3c([nH]c4ccccc43)c2=O)cc(C(=O)OC)c1 | 0 | 0 | 0 | 0 | - | 0
COc1ccccc1CN1CCC(CNS(=O)(=O)c2cc(-c3onc(C)c3C)ccc2OC)CC1 | ? | 0 | 0 | 0 | - | 0
COc1cccc(N2CCN(c3ncnc4c3nc3n4CCCCC3)CC2)c1 | ? | 11µM | ? | ? | - | -99
CN1C(=O)c2ccccc2Sc2ccc(NC(=O)N3CCN(c4ccccc4)CC3)cc21 | ? | ? | 0 | ? | ? | -76
CCn1nc(C)cc1C(=O)NCC1Cc2cc(C)cc(-c3ccccc3C(=O)OC)c2O1 (configuration not stated) | 0 | 0 | - | 0 | - | -
CCOc1ccccc1CN1CCC(Oc2ccc(C(=O)NCc3ccccn3)cc2)CC1 | - | 0 | - | - | - | 0
CCC(=O)N1CCN(c2ccc(-n3c(=O)ccc4cnc5ccc(-c6cnc7ccccc7c6)cc5c43)cc2C(F)(F)F)CC1 | - | - | - | - | - | -83.0
COc1ccc(C(=O)O/N=C(\N)c2ccccc2)c(OC)c1 | 0 | 0 | ? | 0 | 1.5µM | -78
Cc1ncc(CO)c2c1Oc1nc(-c3ccccc3F)nc(SCC(=O)N3CCCCC3)c1C2 | 0 | 0 | 0 | 0 | - | 0
Cc1ccc(-n2nc3c(=O)n(CCCC(=O)NCc4ccccc4C)nc(C)c3c2C)cc1 | ? | 0 | 0 | 0 | - | 0
O=C(CSc1nc(CCC2CCCC2)nc2ccccc12)NCc1ccc2c(c1)OCO2 | 0 | 0 | ? | 0 | 12.6µM | ?
COc1ccc2cc(C(=O)O)ccc2c1 | - | 0 | 0 | - | 0 | 0
Cc1cc(C)nc(Sc2nc(Nc3ccccc3)nc(Sc3nc(C)cc(C)n3)n2)n1 | ? | 0 | 0 | ? | ? | -72
C#CCn1c(O)c(N=NC(=O)C(O)c2ccccc2)c2ccccc21 (configuration not stated) | 13µM | 0 | 0 | ? | 0 | 0
O=C(Cc1ccccc1)NC1CCN(Cc2ccccc2)CC1 | 0 | 0 | 0 | 0 | 0 | -62
CCOc1ccc(OCC)c(NC(=O)C2CCN(S(=O)(=O)c3ccc(Br)s3)CC2)c1 | 0 | 0 | 0 | 0 | 0 | 0
O=[N+]([O-])c1ccc(S(=O)(=O)CC(CN2CCOCC2)N2CCOCC2)cc1 (configuration not stated) | ? | 0 | ? | ? | ? | -101.9
Cc1cc(C)nc(Nc2ccc(O)cc2)n1 | 0 | 0 | 0 | 0 | 0 | 0
COc1ccc(Nc2ncnc3c2nc2n3CCCCC2)cc1 | 0 | 0 | 0 | 0 | - | 0
SMILES | Vaccinia mCherry | FMDV antiviral | LASV entry inh | VACV Venus inh | Marburg entry inh | HCMV antiviral
Cc1ccc(NC(=S)NNC(=O)c2c(Cl)c(C)nn2C)cc1 | 0 | 0 | ? | 0 | 0 | -73
Cc1cccc(-c2nc3c(N4CCOCC4)nccc3[nH]2)c1 | - | - | - | - | - | 0
Cc1ccccc1N1CCN(C2CCCN(C(=O)c3cn4cccc(C)c4n3)C2)CC1 (configuration not stated) | - | 45µM | - | - | - | 0
CC(=O)c1c(NC(=O)c2ccccc2)[nH]c(-c2ccccc2)nc1=S | 0 | 0 | 0 | 0 | 0 | -84
COc1ccc(-n2c(O)c(/C=N/Nc3nc(C)cc(C)n3)c3ccccc3c2=O)cc1OC | ? | 0 | ? | ? | ? | -94
Cc1noc(C)c1CSc1nc2sc(C)c(C)c2c(=O)n1C1CCCC1 | - | 0 | 0 | - | 11.6µM | 0
COc1ccc(Oc2c(Cl)cnn(-c3ccc(F)cc3)c2=O)cc1 | - | 0 | ? | 0 | ? | 0
OC(c1cccc(Cl)c1)c1nc(/C=C/c2ccc(C(F)(F)F)cc2)cs1 (configuration not stated) | 0 | 0 | - | 0 | - | 0
